# Experimental data published in PubChem BioAssay (NCI).
# “And” between values parts separate entries of the source, which are not always exact repeats. Equal entries are not always repeated. Compounds without any hit were thinned out: in the full panel of roughly 79,000, 15% have a hit. The source holds several records for some structures; these can differ, active in one and inactive in another. The source made the active and inactive calls. Cut-off read from the data, not from the text of the source: active = growth inhibition above about 70%; inactive = the rest.
# Assays:
# [1] = NCI Yeast Anticancer Drug Screen. Data for the rad50 strain (AID 155);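 note: 0% = growth of vehicle-only cultures of the same strain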; details: S. cerevisiae rad50 strain growth inhibition, stronger effect = higher value
# In short: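 Growth of the mutant yeast was measured after compound exposure and referenced to vehicle-treated cultures.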
# [2] = NCI Yeast Anticancer Drug Screen. Data for the mec2-1 strain (AID 157); details: S. cerevisiae mec2-1 strain, stronger effect = higher value
# In short: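 mec2-1 yeast strain, carrying an alteration in DNA damage repair or cell cycle control, was exposed to compounds; growth inhibition was measured relative to vehicle-treated controls.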
# [3] = NCI Yeast Anticancer Drug Screen. Data for the sgs1 mgt1 strain (AID 161);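 note: 0% = growth of cultures given vehicle only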; details: S. cerevisiae sgs1 mgt1 strain, stronger effect = higher value
# In short: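 Yeast cells carrying a defined DNA-repair defect were exposed to test compounds. Growth inhibition was measured relative to vehicle-treated controls.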
# [4] = NCI Yeast Anticancer Drug Screen. Data for the cln2 rad14 strain (AID 165);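 note: 0% = growth equal to vehicle treated cultures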; details: S. cerevisiae cln2 rad14 strain, stronger effect = higher value
# In short: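 Yeast carrying cln2 and rad14 alterations (cell cycle control and DNA damage repair) were exposed to compounds. Growth inhibition was measured against vehicle-treated controls.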
# [5] = NCI Yeast Anticancer Drug Screen. Data for the bub3 strain (AID 167); details: S. cerevisiae bub3 mutant strain, stronger effect = higher value
# In short: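 Whole-cell yeast assay. The mutant strain was incubated with compounds, and growth inhibition was determined by comparison with vehicle-treated cells.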
# [6] = NCI Yeast Anticancer Drug Screen. Data for the mlh1 rad18 strain (AID 175); details: S. cerevisiae mlh1 rad18 strain growth inhibition, stronger effect = higher value
# In short: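 Growth inhibition of the yeast strain was measured after compound exposure and expressed relative to vehicle-treated controls. The strain carries defined defects in DNA damage repair.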
# [7] = at 5.0 µM (retest, dose inferred, filed as 0.5)
# [8] = at 50.0 µM (retest, dose inferred, filed as 5.0)
SMILES,"growth inhibition [1, 7]","growth inhibition [1, 8]",growth inhibition ([1]; at 50.0 µM),"growth inhibition [2, 7]","growth inhibition [2, 8]",growth inhibition ([2]; at 50.0 µM),"growth inhibition [3, 7]","growth inhibition [3, 8]",growth inhibition ([3]; at 50.0 µM),"growth inhibition [4, 7]","growth inhibition [4, 8]",growth inhibition ([4]; at 50.0 µM),"growth inhibition [5, 7]","growth inhibition [5, 8]",growth inhibition ([5]; at 50.0 µM),"growth inhibition [6, 7]","growth inhibition [6, 8]",growth inhibition ([6]; at 50.0 µM)
CCCCS.[Hg],99% (active),94% (active),98.9% (active),99% (active),96% (active),99% (active),99% (active),94% (active),99.1% (active),97% (active),93% (active),98.7% (active),99% (active),93% (active),98.8% (active),99% (active),94% (active),99.2% (active)
CCN(CC)C1CC(O[C@H]2C[C@](O)(C(=O)CO)Cc3c(O)c4c(c(O)c32)C(=O)c2c(OC)cccc2C4=O)OC(C)C1O (stereo partly specified),98% (active),98% (active),99.2% (active),99% (active),99% (active),99.3% (active),99% (active),99% (active),99.5% (active),97% (active),98% (active),98.8% (active),98% (active),99% (active),99% (active),98% (active),96% (active),99.3% (active)
CCCCCCCC/C=C\CCCCCCCCN1CC(C(=O)[O][Pb]([CH2]C)([CH2]C)[CH2]C)CC1=O (stereo unspecified),7% (inactive),77% (active),30.1% (inactive),5% (inactive),80% (active),28.8% (inactive),10% (inactive),79% (active),65.9% (inactive),5% (inactive),66% (inactive),9.45% (inactive),4% (inactive),82% (active),23.3% (inactive),1% (inactive),72% (active),65.7% (inactive)
ClCCN(CCCl)c1ccc(CNCCCNCc2ccc(N(CCCl)CCCl)cc2)cc1,-1% (inactive),57% (inactive),94.7% (active),-13% (inactive),7% (inactive),49% (inactive),-12% (inactive),41% (inactive),99.1% (active),-2% (inactive),37% (inactive),14.8% (inactive),-3% (inactive),38% (inactive),43% (inactive),4% (inactive),98% (active),99.2% (active)
CN1CN(c2ccccc2)C2(CCN(C3Nc4ccccc4O3)CC2)C1=O (stereo unspecified),7% (inactive),33% (inactive),40% (inactive),2% (inactive),26% (inactive),44.5% (inactive),-1% (inactive),30% (inactive),58.5% (inactive),31% (inactive),42% (inactive),35% (inactive),-16% (inactive),-4% (inactive),50.8% (inactive),10% (inactive),57% (inactive),45.6% (inactive)
COc1cccc(C(Cc2ccc(N3C(N)=NC(N)=NC3(C)C)cc2)C(=O)Nc2ccc(S(=O)(=O)F)cc2)c1 (stereo unspecified),8% (inactive),96% (active),99.5% (active),-139% (inactive),99% (active),99.6% (active),1% (inactive),99% (active),99.8% (active),-1% (inactive),92% (active),96.7% (active),1% (inactive),98% (active),95% (active),6% (inactive),99% (active),99.4% (active)
NCC(O)c1cccc(O)c1 (stereo unspecified),-18% (inactive),77% (active),70.3% (active),-12% (inactive),50% (inactive),40.2% (inactive),-8% (inactive),51% (inactive),66.3% (inactive),–,–,–,12% (inactive),77% (active),75.2% (active),11% (inactive),92% (active),65.3% (inactive)
O=C(COc1ccc(Cl)c(Cl)c1)N(Cc1ccccc1)Cc1ccc[n+](Cc2ccc(Cl)cc2S(=O)(=O)F)c1,8% (inactive),84% (active),54% (inactive),44% (inactive),42% (inactive),54.9% (inactive),2% (inactive),62% (inactive),-0.3% (inactive),–,–,–,2% (inactive),82% (active),42.4% (inactive),6% (inactive),96% (active),60.1% (inactive)
CCCCCCCCCCCCN1CC1,-26% (inactive),26% (inactive),91% (active),-38% (inactive),-7% (inactive),68% (inactive),-10% (inactive),47% (inactive),58.5% (inactive),-23% (inactive),-2% (inactive),59.5% (inactive),–,–,–,-70% (inactive),-17% (inactive),67.1% (inactive)
Clc1c(CI)ccc(CI)c1Cl,22% (inactive),79% (active),98.7% (active),60% (inactive),90% (active),97.2% (active),17% (inactive),74% (active),98.7% (active),34% (inactive),85% (active),54.3% (inactive),62% (inactive),89% (active),87.2% (active),82% (active),96% (active),97.5% (active)
O=C1c2ccccc2-c2cccc3cccc1c23,3% (inactive),-52% (inactive),-13.8% (inactive) and 32.1% (inactive),-12% (inactive),-26% (inactive),4.65% (inactive) and 0.55% (inactive),-9% (inactive),-40% (inactive),-14.2% (inactive) and -19.6% (inactive),-6% (inactive),-17% (inactive),-0.75% (inactive) and 63.6% (inactive),-15% (inactive),-88% (inactive),-2.35% (inactive) and 10.1% (inactive),-1% (inactive),-39% (inactive),-6.8% (inactive) and 24.3% (inactive)
COP(=S)(OC)N(C)C(=O)Oc1cccc2ccccc12,0% (inactive),27% (inactive),48.5% (inactive),-21% (inactive),15% (inactive),39.2% (inactive),-20% (inactive),57% (inactive),60% (inactive),0% (inactive),10% (inactive),55.5% (inactive),9% (inactive),40% (inactive),61.4% (inactive),-14% (inactive),77% (active),80.8% (active)
C[CH2][Sn]([CH2]C)([O]C(C)=O)[O][Sn]([CH2]C)([CH2]C)[O]C(C)=O,23% (inactive),80% (active),64% (inactive),24% (inactive),91% (active),60.1% (inactive),15% (inactive),82% (active),84.8% (active),30% (inactive),68% (inactive),86.1% (active),–,–,–,26% (inactive),86% (active),89.1% (active)
O=C1c2ccccc2[Se](=O)N1c1ccccc1 (stereo unspecified),50% (inactive),96% (active),93.1% (active),61% (inactive),99% (active),93.9% (active),23% (inactive),96% (active),93% (active),–,–,–,72% (active),99% (active),90.8% (active),83% (active),98% (active),90.8% (active)
CC[n+]1c(/C=C/c2ccc(N(CCCl)CCCl)cc2)ccc2cc(I)ccc21,99% (active),99% (active),91% (active),99% (active),99% (active),90.8% (active),99% (active),99% (active),89.5% (active),99% (active),99% (active),88.9% (active),99% (active),99% (active),91.5% (active),99% (active),99% (active),88.7% (active)
CCOC(=O)NC(=S)[S][Sb]([S]C(=S)NC(=O)OCC)[S]c1nc2ccc(N=Nc3ccc(NS(=O)(=O)c4ccc(NC(=O)C(N5CC5)(N5CC5)N5CC5)cc4)cc3)cc2s1,70% (active),99% (active),99.2% (active),33% (inactive),99% (active),99.6% (active),46% (inactive),99% (active),99.5% (active),16% (inactive),98% (active),99% (active),24% (inactive),99% (active),99.3% (active),80% (active),99% (active),99.2% (active)
C[CH2][Sn]([Cl])([CH2]C)[O][Sn]([Cl])([CH2]C)[CH2]C,6% (inactive),90% (active),85.2% (active),4% (inactive),89% (active),96.2% (active),6% (inactive),94% (active),72.2% (active),-3% (inactive),86% (active),95% (active),–,–,–,8% (inactive),83% (active),84.9% (active)
CC(CCS(C)(=O)=O)([N+](=O)[O-])[N+](=O)[O-],48% (inactive),99% (active),55.2% (inactive),16% (inactive),99% (active),55% (inactive),28% (inactive),99% (active),52.6% (inactive),14% (inactive),99% (active),56.4% (inactive),–,–,–,24% (inactive),100% (active),98.3% (active)
O=C(CI)NCc1ccccc1,22% (inactive),98% (active),97.8% (active),29% (inactive),99% (active),99.2% (active),41% (inactive),99% (active),99% (active),12% (inactive),99% (active),97.8% (active),31% (inactive),99% (active),99% (active),55% (inactive),99% (active),99.2% (active)
O=S(=O)(CCl)C(Cl)(Cl)Cl,9% (inactive) and 5% (inactive),92% (active) and 61% (inactive),94.5% (active) and 63.5% (inactive),13% (inactive) and -32% (inactive),66% (inactive) and 49% (inactive),94.6% (active) and 62.2% (inactive),4% (inactive) and 3% (inactive),59% (inactive) and 67% (inactive),97% (active) and 51.5% (inactive),-2% (inactive) and 1% (inactive),44% (inactive) and 36% (inactive),83.6% (active) and 43.4% (inactive),–,–,–,5% (inactive) and 4% (inactive),86% (active) and 73% (active),95.8% (active) and 69.7% (inactive)
